Reference: the OligoGym collection

Each sequence was assayed against C13orf33 (assay: pooled miR-30 sensor sort-seq; sequence = guide strand). Details: shRNA.

Row | Sequence | sensor-assay potency score (higher = more potent)
1 | TACCTCTTGATGTAGCTGCTGA | 0.0733
2 | TAATCGTCTCCTTCTTTTCTGG | -0.326
3 | TAATAAAGAACAACATTGGTTT | -0.342
4 | TATCTGTCTTCTTATCTTGGGG | -0.395
5 | TAACTTTCTCCAATCACTGAGG | -0.682
6 | TCTATCTGTCTTCTTATCTTGG | -0.385
7 | TAACTTAATCGTCTCCTTCTTT | -0.331

The sequences below were run against C14orf105 in the same assay as above. Details: shRNA.

Row | Sequence | sensor-assay potency score (higher = more potent)
8 | TTTCTAGTACCTGCTTTGCTTT | -0.906
9 | TTGCTTTGTGCATTGTCCTGGC | 0.239
10 | TTCCTGAAGTAATTACTCGTGG | -0.0565
11 | TTGAATGCAAAGTCCACACGGC | 0.351
12 | TTTTCTTTAACTCCATTTGGGC | -0.637
13 | TTAATAATACTTGTTTCTCTGT | -0.864
14 | TTCCATACCAGTTTTCTTGTAA | 0.252
15 | TTTCTTTTCTAGTACCTGCTTT | -0.0807
16 | TTTGCTTTGTGCATTGTCCTGG | 0.729
17 | TTCTTTTCTAGTACCTGCTTTG | -0.834
18 | TTGCTTATTAATTCTTGCCTCT | -0.134
19 | TTTGCTTATTAATTCTTGCCTC | 0.114

Each sequence was assayed against C14orf109 in the same assay as above. Details: shRNA.

Row | Sequence | sensor-assay potency score (higher = more potent)
20 | ATGCTCTGTGCAATGGTCCCGA | -0.872
21 | ATAACTGCCAAGCATATAGGGA | -0.701
22 | AAACATAGTAAAATGCTGCTGC | 0.701
23 | ATAGGAACAAAAACATCTGTAA | -0.255
24 | TTCATCATTCTCCATGCTCTGT | -0.667
25 | TAACTGCCAAGCATATAGGGAT | -0.363
26 | TTGCAAATAACTGCCAAGCATA | -1.38
27 | TTCAAGGAGTGTGTCCATGTGG | -0.159
28 | AAAATAACTGTCCACACCCAAA | -1.6
29 | TACAATCCCACTCCAATCCATC | -0.538
30 | AAAAATAACTGTCCACACCCAA | -0.714
31 | TTAAAGAGTCACTCAGCTCTGA | 0.487

Each sequence was assayed against C14orf149 in the same assay as above. Details: shRNA.

Row | Sequence | sensor-assay potency score (higher = more potent)
32 | TAAAATCACCACATTTCGCTTC | 0.352
33 | TTAAAATCACCACATTTCGCTT | -0.838
34 | TAAACTGAGCTTTCACTGCCTC | -0.0059
35 | TCTATTATAAAGCTTGCTGTAC | -0.349
36 | ATGTCCAGGAACATCCACCATG | -1.62
37 | TCATCTTCTATTATAAAGCTTG | -0.499
38 | TTATAAAGCTTGCTGTACCCGT | 0.0873
39 | TTCTATTATAAAGCTTGCTGTA | -1.15
40 | TTCCCTGTGAATACTGAGCCAG | -0.697
